A selection: hits, their analogues and other compounds. The true share with any hit is near 0.83%.
Candida biofilm: kills Candida albicans biofilms | inhibition, % at 6 µM | C. albicans biofilm + clotrimazole, Alamar Blue | actives 0.14% (n = 85,000);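 active = inhibition above 20%; inactive = inhibition below 20%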;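 also: preformed 24 hr biofilms exposed to compound for 48 hr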
Smad3 FoxH1 inh: Smad3 (human) transcription factor binding inhibition. P84022. TR-FRET Smad3/Dy647-FoxH1 peptide binding, europium anti-His. inhibition, % at 25 µM. actives 0.29% (n = 88,000). AID 630;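 active = compounds that reduce the energy-transfer binding signal between the protein and its labelled peptide by more than half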
Target sequence (P84022 whole entry, looked up): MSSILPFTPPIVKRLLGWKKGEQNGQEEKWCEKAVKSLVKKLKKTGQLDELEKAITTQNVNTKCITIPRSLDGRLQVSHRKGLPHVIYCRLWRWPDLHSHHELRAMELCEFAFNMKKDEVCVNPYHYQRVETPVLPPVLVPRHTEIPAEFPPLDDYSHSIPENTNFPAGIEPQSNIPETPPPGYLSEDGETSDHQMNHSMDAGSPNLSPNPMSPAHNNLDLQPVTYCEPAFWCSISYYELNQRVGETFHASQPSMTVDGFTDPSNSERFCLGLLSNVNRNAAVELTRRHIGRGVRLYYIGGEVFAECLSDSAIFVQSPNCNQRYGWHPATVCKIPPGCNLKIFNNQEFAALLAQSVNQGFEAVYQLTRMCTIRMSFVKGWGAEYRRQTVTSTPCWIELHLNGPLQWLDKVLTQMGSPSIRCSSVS
MRP resist rev: reverses drug resistance mediated by MRP. H69AR cells + 2 uM doxorubicin, CellTiter-Glo, 72 h. AID 602. actives 0.04% (n = 85,000). differential viability (reversal), % at 10 µM;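 active = viability drop by adding the cancer drug above about 55%, with treated viability meeting a 40% cutoff, limit read from the data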;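 also: larger differential means the compound sensitizes cells more to doxorubicin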
MRP1 act: activates MRP-1; actives 0.61% (n = 140,000); H69AR cells + doxorubicin, viability rescue, CellTiter-Glo; AID 799; viability increase, % at 10 µM;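 active = viability gain under doxorubicin at or above a set limit, the compound median plus 3 SD, cut at about 4.7% in these data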;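 also: MRP-1 overexpressing cells given doxorubicin 25 µM after compound pretreatment; 18-22 h compound pretreatment then 72 h with doxorubicin before readout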
A number is an active result; i = inactive; nt = no result shown.

SMILES	Candida biofilm	Smad3 FoxH1 inh	MRP resist rev	MRP1 act
CCSCCCC(=O)O	nt	i	nt	nt
N#C/C(=C(/O)C(=O)O)c1ccc(-c2cccc3ccccc23)cc1	nt	i	nt	nt
c1coc(C2Nc3cccc4cccc(c34)N2)c1	i	i	i	6.0
Cc1ccc2c(C)nc(/N=C(\N)NC(=O)N3c4ccccc4Sc4ccccc43)nc2c1	nt	nt	nt	11
CN1CC[C@@H](CN2c3ccccc3Sc3ccccc32)C1	nt	i	nt	nt
COc1ccc2cc3cc(C(=O)NC(C)C)oc3nc2c1	i	i	i	i
Cc1cn([C@@H]2C[C@H](N=[N+]=[N-])[C@H](CO)O2)c(=O)[nH]c1=O	nt	i	nt	nt
CC(=O)O[C@H]1CC[C@@]2(C)[C@@H](CC[C@H]3[C@H]2CC(=O)[C@]2(C)[C@@H]3C[C@H]3CC(C)=CC(=O)[C@@H]32)C1	nt	i	nt	nt
CCN(CC(=O)NC(C)C)C(=O)c1ccc(Cl)cc1	nt	nt	nt	6.0
CCCCc1nnc(NC(=O)CSc2nc(=O)cc(N)n2-c2cccc(C)c2)s1	i	i	i	6.0
CCC(Sc1nc(-c2ccccc2)c(C#N)c(=O)[nH]1)C(=O)Nc1cc(C)on1 (stereo not drawn)	i	i	i	11
COc1cc(/C=N/NC(=O)/C(=C\c2ccc([N+](=O)[O-])cc2)NC(=O)c2ccccc2)cc(OC)c1O	i	i	i	i
COC(=O)C1C(=O)c2c([nH]c(C(=O)OC3CCCCC3)c2C)CC1C (stereo not drawn)	i	i	i	5.2
Cc1ccc2nc(/N=C(\N)NC(=O)N3c4ccccc4Sc4ccccc43)nc(C)c2c1	nt	nt	nt	8.7
Cc1ccc(S(=O)(=O)N[C@H](C(=O)O)C(C)C)cc1	nt	i	nt	nt
O=C(O)[C@H](CCc1ccccc1)N1C(=O)c2ccccc2C1=O	nt	i	nt	nt
C/C(=N\[N-]C(=[SH+])SCc1ccccc1)c1ccccn1.[Cl][Cu]	nt	81	nt	nt
COc1ccc(C(C)=O)cc1CSc1nnc(Nc2ccccc2C)s1	nt	nt	nt	6.0
CCOc1ccccc1C(=O)OCC(=O)Nc1ccc(OC(F)F)cc1	nt	nt	nt	14
CCSc1nc(-c2ccccc2)c(C#N)c(=O)[nH]1	i	i	i	i
O=C(CSc1ccccc1)Nc1nnc(COc2ccc(Cl)cc2)s1	nt	nt	nt	7.1
O=c1cc(N=Nc2ccc(O)cc2)[nH]c(=O)[nH]1	nt	i	nt	nt
Cc1ccccc1C(=N)c1ccccc1Cc1cccc2ccccc12	nt	i	nt	nt
O=C(O)[C@H](Cc1c[nH]c2ccccc12)N1C(=O)c2ccccc2C1=O	nt	i	nt	nt
CCc1nnc(NC(=O)CCC(=O)N2CCN(CCOc3ccc(C)cc3)CC2)s1	i	i	i	5.6
SMILES	Candida biofilm	Smad3 FoxH1 inh	MRP resist rev	MRP1 act
NS(=O)(=O)c1ccc(NCc2nc3ccccc3[nH]2)cc1	nt	i	nt	nt
O=C(C[N+]12CN3CN(CN(C3)C1)C2)c1ccc(-c2ccccc2)cc1	nt	76.6	nt	nt
CN1CCN(c2oc(COc3ccc(-c4ccccc4)cc3)nc2C#N)CC1	i	i	i	i
C=CCSc1nc2c(N)ncnc2n1[C@H]1O[C@H](CO)[C@@H](O)[C@@H]1O	nt	i	nt	nt
Fc1cccc(CSc2ncnc3c2ncn3[C@H]2CCCS2)c1	nt	i	nt	nt
O=c1[nH]c2[nH]c(=S)[nH]c(=S)c2[nH]1	nt	68	nt	nt
CNS(=O)(=O)c1ccccc1C(=N)c1ccccc1	nt	i	nt	nt
Cc1cc(C(=O)COC(=O)c2ccc3c(c2)OCO3)c(C)n1Cc1cccs1	i	i	i	5.6
NC(=O)CS(=O)C[C@H](N)C(=O)O (stereo partly drawn)	nt	i	nt	nt
Cc1oc(C(=O)Nc2ccc(C(=O)O)cc2)cc1COc1ccccc1	i	i	i	7.2
COc1ccc(NC(=O)C(=O)N/N=C/c2cc(C)n(-c3cccc(Cl)c3Cl)c2C)c(OC)c1	nt	nt	nt	5.3
NCOC(=O)Cc1ccc(Br)cc1	nt	73.4	nt	nt
CNC(=S)Nc1ccc(C)cc1	nt	nt	nt	11
O=C1c2ccccc2-c2cc([N+](=O)[O-])c([N+](=O)[O-])cc21	nt	52.2	nt	nt
O=C(N/N=C/c1cc([N+](=O)[O-])cc([N+](=O)[O-])c1O)/C(=C\c1cccs1)NC(=O)c1ccccc1	nt	nt	nt	4.8
C/C(=N\S(=O)(=O)c1ccc(Cl)c(Cl)c1)OCC(C)(C)C	nt	i	nt	nt
Cc1cc(C(=O)COC(=O)c2ccccc2O)c(C)n1Cc1cccs1	nt	nt	nt	i
COC(=O)C1C(=O)c2c([nH]c(C(=O)OC3CCCC3C)c2C)CC1C (stereo not drawn)	i	i	i	i
c1ccc2c(CSCc3cccc4ccccc34)cccc2c1	nt	i	nt	nt
Cc1cccc(NC2SC(=O)N(c3ccccc3)C2=O)c1 (stereo not drawn)	i	i	i	i
COc1ccc(NC2=Nc3ccccc3N3C2=Nc2c(c(C)nn2-c2ccc(C)cc2)C3c2cccnc2)cc1 (stereo not drawn)	i	i	i	8.8
NS(=O)(=O)c1cc(Br)c(N=Nc2ccc(O)c3ncccc23)c(Br)c1	nt	77	nt	nt
COc1cc(S(=O)(=O)Nc2cccc(C)c2)ccc1NC(=O)c1ccncc1	nt	nt	nt	5.2

High-throughput results as filed in PubChem.
